This note sets out measurements from PubChem BioAssay (NCATS).

One experiment addresses Papain (Carica papaya) (UniProt P00784). Description: Primary qHTS assay for inhibitors of the protease papain (AID 1645873).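 Also: papain turnover of Z-FR-AMC read as the AMC fluorescence gain over 10 min.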 Also: potency is read from the fitted curve at half-maximal effect. As to activity change, negative = inhibition: % is scaled to controls: 0 for no effect and ±100 for the full control effect.
Experiment [1] in a line: Primary qHTS for inhibitors of nuclear receptor binding SET domain protein 2 (NSD2) in an isogenic RCH-ACV NSD2 p.E1099K mutant (9B) (AID 1645876). Also: nearly all actives have a fitted effect of over 70% in size. Also: potency is read from the fitted curve at half-maximal effect.
Experiment [2] in a line: Primary qHTS for inhibitors of nuclear receptor binding SET domain protein 2 (NSD2) in an RCH-ACV wild type WT cells (2C) (AID 1645877). Also: nearly all actives have a fitted effect of over 70% in size. Also: potency is read from the fitted curve at half-maximal effect.
The nature of experiment [3]: NCATS anti-infectives library activity on HEK293 viability as a counter-qHTS vs the C. elegans viability qHTS (AID 1745854). Also: % is scaled to controls: 0 for no effect and ±100 for the full control effect. In outline: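 CellTiter-Glo luminescence, read on a CCD imager, scored viability of HEK293 cells after 24 hr compound exposure at 37C. Library tested in several concentrations, 1:5 steps, up to 41.7 uM; digitonin served as control.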
Experiment [4] is described as follows: Viability counterscreen for antagonist of constitutive androstane receptor (CAR) against the NCATS DSHEA and TCM libraries (AID 1794837).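 Also: compound exposure lasted 24 h before viability reading; 0% is about no effect.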 In outline:
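Cells: HepG2 line carrying CYP2B6 reporter and hCAR, seeded and attached 5 h. Then pin-transferred test substances plus agonist CITCO at 48 uM final; 24 h incubation; fluorogenic viability reagent, 1 h.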
For orientation: Counterscreens check selectivity or assay interference.

The nature of experiment [5]: Viability counterscreen for agonist of constitutive androstane receptor (CAR) against the NCATS DSHEA and TCM libraries (AID 1794838).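 Also: HepG2 cells with CYP2B6 reporter and hCAR plus 0.75 µM PK11195 antagonist; cells exposed to compound for 24 h; 0% is about no effect.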 In outline: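 Cell health was measured as CellTiter-Fluor signal in HepG2-CYP2B6-hCAR cells treated for 24 h with substances alongside the hCAR antagonist PK11195 (0.75 uM final).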
The nature of experiment [6]: NCATS anti-infectives library activity on the primary C. elegans qHTS viability assay (AID 1745855; calls by dose curve). The gist of the method: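 Titration-based screen in worms: eggs hatched overnight in M9, L1 larvae fed TOP10 capsules in S medium with compound, incubated 21 °C for 7 days; fluorescent objects gated by size and intensity at days 0, 3 and 7.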
In general terms: Quantitative high-throughput screening tests each substance at several concentrations.

The target in experiment [7] is Rap guanine nucleotide exchange factor 3 (Homo sapiens) (UniProt O95398). Description: Confirmatory qHTS for agonist of cAMP-regulated guanine nucleotide exchange factor 3 (EPAC1) (AID 1645881).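 Also: EPAC1 catalysed release of BODIPY-GDP from Rap1B seen as fluorescence loss; 100% = effect of cAMP agonist control; nearly all actives have a fitted effect of over 75% in size.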
The target of experiment [8] is Rap guanine nucleotide exchange factor 4 (Homo sapiens) (UniProt Q8WZA2). Description: Confirmatory qHTS for agonist of cAMP-regulated guanine nucleotide exchange factor 4 (EPAC2) (AID 1645884).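 Also: nucleotide exchange releases bodipy-GDP from Rap1 and this lowers its fluorescence; % is scaled to controls: 0 for no effect and ±100 for the full control effect; nearly all actives have a fitted effect of over 65% in size.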
For experiment [9] the target is unchanged. Description: Confirmatory qHTS for antagonist of cAMP-regulated guanine nucleotide exchange factor 4 (EPAC2) (AID 1645885). Also: potency is read from the fitted curve at half-maximal effect; nearly all actives have a fitted effect of over 25% in size.
The target of experiment [10] is Catechol O-methyltransferase (Homo sapiens) (UniProt P21964). The experiment in a line: Confirmatory Screen for Target Class Profiling of Small Molecule Inhibitors of Methyltransferases (AID 1745852; calls by dose curve; also: potency is read from the fitted curve at half-maximal effect; as to activity change, negative = inhibition: % is scaled to controls: 0 for no effect and ±100 for the full control effect). The settings on record: MTase-Glo luminescence, SAH detection, recombinant enzyme; measured here: COMT max response; stronger effect = lower value.
Experiment [11] has as its target Guanidinoacetate N-methyltransferase (Homo sapiens) (UniProt Q14353). The description is as above. The settings on record: MTase-Glo luminescence, SAH detection, recombinant enzyme; activity change, negative = inhibition: at 57.3 µM (top of the series).
In experiment [12] the target is Nicotinamide N-methyltransferase (Homo sapiens) (UniProt P40261). The experiment is described as above. The settings on record: MTase-Glo luminescence, SAH detection, recombinant enzyme; measured here: NNMT max response; stronger effect = lower value.
Experiment [13] has as its target Phenylethanolamine N-methyltransferase (Homo sapiens) (UniProt P11086). The experiment is described as above. The settings on record: MTase-Glo luminescence, SAH detection, recombinant enzyme; measured here: PNMT max response; stronger effect = lower value.
Experiment [14] concerns the target Rap guanine nucleotide exchange factor 3 (Homo sapiens) (UniProt O95398). Description: Counterscreen qHTS for antagonist of cAMP-regulated guanine nucleotide exchange factor 3 (EPAC1) (AID 1645888).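 Also: fluorescence loss as bound BODIPY-GDP is released from Rap1B; % of control where 0% means no effect.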 The gist of the method:
(§1)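 Rap1B-BODIPY-GDP 250 nM + GDP 50 uM; cpds 7-pt, final 9.74 nM–152 uM (activator mode) or from 7.32 nM upwards (inhibitor mode); RT; FI 480/540 nm at 5 and 30 min, then ± cAMP, reread.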

The target is the same in experiment [15]. Description: Counterscreen qHTS for agonist of cAMP-regulated guanine nucleotide exchange factor 3 (EPAC1) (AID 1645889). Also: % of control where 0% means no effect; nearly all actives have a fitted effect of over 40% in size. The gist of the method: as §1

SMILES strings stand for the structures. Values joined by “and” are separate entries in the source; they are usually repeats but may differ in a detail not shown here. Identical values can stand only once. Inconclusive results are not listed. The source holds several records for some structures; these can differ, active in one and inactive in another. Active and inactive are the calls of the source. Unless noted, calls follow the shape of the dose curve; as a rule, active = well fitted curve in the direction sought with a large enough effect; inconclusive = small, poorly fitted or top-dose-only effect, or another doubt; inactive = no such curve, though single readings can be large; an effect the other way counts as inactive or inconclusive.

Chain of Rap guanine nucleotide exchange factor 3 (Homo sapiens) (O95398 whole entry, looked up): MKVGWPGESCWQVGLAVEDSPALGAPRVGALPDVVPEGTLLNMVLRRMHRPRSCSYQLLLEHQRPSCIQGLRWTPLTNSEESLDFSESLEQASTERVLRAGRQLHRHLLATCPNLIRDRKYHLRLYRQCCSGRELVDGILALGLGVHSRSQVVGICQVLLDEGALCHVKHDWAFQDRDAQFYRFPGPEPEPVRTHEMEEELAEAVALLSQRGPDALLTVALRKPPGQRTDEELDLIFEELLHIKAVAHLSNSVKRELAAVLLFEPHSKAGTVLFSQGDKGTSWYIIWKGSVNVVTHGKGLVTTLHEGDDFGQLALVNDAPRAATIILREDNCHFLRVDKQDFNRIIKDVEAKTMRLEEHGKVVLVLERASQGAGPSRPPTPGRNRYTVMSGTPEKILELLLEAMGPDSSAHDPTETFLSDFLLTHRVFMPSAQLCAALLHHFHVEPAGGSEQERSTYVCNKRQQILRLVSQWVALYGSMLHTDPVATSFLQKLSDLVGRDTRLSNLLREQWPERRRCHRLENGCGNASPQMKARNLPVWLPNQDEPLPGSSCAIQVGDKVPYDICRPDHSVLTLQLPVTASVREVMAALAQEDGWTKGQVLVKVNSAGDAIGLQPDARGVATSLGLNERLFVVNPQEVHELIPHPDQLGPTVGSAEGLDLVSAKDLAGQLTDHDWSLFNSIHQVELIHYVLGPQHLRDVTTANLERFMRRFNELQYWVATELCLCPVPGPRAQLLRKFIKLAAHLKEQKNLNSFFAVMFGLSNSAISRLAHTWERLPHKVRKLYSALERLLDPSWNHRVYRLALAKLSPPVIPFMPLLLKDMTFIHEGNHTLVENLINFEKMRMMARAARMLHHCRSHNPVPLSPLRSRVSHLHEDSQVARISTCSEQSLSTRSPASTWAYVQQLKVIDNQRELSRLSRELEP
Chain of Papain (Carica papaya) (P00784 whole entry, looked up, the tested form may be a part): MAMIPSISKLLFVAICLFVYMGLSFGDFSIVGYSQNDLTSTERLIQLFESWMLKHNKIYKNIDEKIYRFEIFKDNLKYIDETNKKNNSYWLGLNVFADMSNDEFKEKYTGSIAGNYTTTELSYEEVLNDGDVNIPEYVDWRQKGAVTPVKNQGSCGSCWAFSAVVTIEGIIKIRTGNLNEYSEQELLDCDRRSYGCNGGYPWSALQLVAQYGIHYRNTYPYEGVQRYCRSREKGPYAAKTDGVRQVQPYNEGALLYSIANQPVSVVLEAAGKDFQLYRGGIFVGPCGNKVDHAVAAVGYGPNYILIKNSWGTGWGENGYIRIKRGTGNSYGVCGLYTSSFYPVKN
Chain of Rap guanine nucleotide exchange factor 4 (Homo sapiens) (Q8WZA2 whole entry, looked up): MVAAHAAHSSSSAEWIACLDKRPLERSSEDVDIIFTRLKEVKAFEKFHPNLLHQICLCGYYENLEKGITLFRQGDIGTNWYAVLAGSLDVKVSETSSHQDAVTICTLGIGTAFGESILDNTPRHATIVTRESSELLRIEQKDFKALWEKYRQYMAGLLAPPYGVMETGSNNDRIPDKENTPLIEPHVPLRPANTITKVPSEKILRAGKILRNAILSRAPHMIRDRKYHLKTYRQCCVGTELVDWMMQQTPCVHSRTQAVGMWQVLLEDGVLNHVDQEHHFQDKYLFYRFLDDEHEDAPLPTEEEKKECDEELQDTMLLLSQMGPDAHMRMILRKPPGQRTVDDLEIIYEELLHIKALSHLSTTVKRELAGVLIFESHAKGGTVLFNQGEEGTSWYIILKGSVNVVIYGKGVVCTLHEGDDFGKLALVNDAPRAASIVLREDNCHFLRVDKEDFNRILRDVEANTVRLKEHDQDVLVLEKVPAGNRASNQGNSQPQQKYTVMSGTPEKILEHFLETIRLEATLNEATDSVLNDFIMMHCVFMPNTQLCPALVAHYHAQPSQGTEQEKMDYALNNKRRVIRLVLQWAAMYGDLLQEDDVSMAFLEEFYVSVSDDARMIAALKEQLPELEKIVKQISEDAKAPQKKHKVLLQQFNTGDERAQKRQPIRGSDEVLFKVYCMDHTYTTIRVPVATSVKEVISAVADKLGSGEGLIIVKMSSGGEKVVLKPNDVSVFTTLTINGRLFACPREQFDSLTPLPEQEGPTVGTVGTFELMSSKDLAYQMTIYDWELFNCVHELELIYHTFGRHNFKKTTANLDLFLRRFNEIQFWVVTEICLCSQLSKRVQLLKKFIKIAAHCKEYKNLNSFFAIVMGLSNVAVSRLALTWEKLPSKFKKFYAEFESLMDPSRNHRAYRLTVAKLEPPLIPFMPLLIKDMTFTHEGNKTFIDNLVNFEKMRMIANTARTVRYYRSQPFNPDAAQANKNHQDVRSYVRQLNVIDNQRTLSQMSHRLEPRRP
Chain of Phenylethanolamine N-methyltransferase (Homo sapiens) (P11086 whole entry, looked up): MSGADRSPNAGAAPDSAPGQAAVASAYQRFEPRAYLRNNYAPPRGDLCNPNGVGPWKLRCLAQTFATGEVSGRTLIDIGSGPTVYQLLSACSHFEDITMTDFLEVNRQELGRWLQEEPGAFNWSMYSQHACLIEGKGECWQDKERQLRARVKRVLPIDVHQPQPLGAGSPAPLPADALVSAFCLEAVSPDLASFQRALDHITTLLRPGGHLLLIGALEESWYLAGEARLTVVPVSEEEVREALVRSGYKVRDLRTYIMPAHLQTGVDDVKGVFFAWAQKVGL
Chain of Nicotinamide N-methyltransferase (Homo sapiens) (P40261 whole entry, looked up): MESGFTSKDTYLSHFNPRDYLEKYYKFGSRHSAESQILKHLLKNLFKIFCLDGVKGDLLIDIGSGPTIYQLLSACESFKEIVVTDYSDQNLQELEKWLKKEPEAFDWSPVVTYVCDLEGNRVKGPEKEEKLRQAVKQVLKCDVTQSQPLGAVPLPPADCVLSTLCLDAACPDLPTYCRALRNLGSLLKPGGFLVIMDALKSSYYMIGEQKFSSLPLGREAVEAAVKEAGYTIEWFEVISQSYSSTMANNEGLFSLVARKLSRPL
Chain of Catechol O-methyltransferase (Homo sapiens) (P21964 whole entry, looked up): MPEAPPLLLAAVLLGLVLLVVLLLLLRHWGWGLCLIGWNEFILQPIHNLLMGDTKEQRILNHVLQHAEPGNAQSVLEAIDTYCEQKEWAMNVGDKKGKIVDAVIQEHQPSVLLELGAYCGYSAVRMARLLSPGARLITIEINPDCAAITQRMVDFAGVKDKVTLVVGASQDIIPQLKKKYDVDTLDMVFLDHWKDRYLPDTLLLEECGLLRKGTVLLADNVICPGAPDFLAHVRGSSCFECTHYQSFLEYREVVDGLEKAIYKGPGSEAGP

For the compound `COc1ccccc1OCC(O)CN1CCN(CC(=O)Nc2c(C)cccc2C)CC1` (centres undefined), the Potency result (with Papain (Carica papaya); in experiment [1]; in experiment [2]; in [3]) was “inactive” each time.

With `Nc1nc2c(ncn2COC(CO)CO)c(=O)[nH]1`, the Potency entry (with Papain (Carica papaya); in experiment [1]; in experiment [2]; in [3]) was “inactive” throughout.

Turning to `Cn1c(=O)c2c(ncn2C)n(C)c1=O`, the Potency result (with Papain (Carica papaya); in experiment [1]; in [2]) was “inactive” throughout. Besides, the outcome in experiment [4] and in [5] was “inactive” each time.

Consider `NC(=O)NO`, for which the Potency result (with Papain (Carica papaya); in experiment [1]; in experiment [2]; in [3]) was “inactive” throughout.

As for `CS(=O)(=O)CCNCc1ccc(-c2ccc3ncnc(Nc4ccc(OCc5cccc(F)c5)c(Cl)c4)c3c2)o1`, the Potency in [1] was 18.8 µM (active) and 9.16 µM (active) and 16.6 µM (active); in [2], 11.9 µM (active) and 7.28 µM (active) and 16.6 µM (active).

With `CC(=O)OCC(CCn1cnc2cnc(N)nc21)COC(C)=O`, the Potency entry (in the experiment with Papain (Carica papaya); in [1]; in experiment [2]; in experiment [3]; in experiment [6]) was “inactive” in each case.

Take `CC(C)(C)C(=O)Oc1ccc(S(=O)(=O)Nc2ccccc2C(=O)NCC(=O)O)cc1`: the Potency entry (in the experiment with Papain (Carica papaya); in experiment [1]; in experiment [2]; in [3]) was “inactive” in each case.

As to `OCCN1CCN(CCCN2c3ccccc3Sc3ccc(C(F)(F)F)cc32)CC1`, the Potency result (with Papain (Carica papaya); in [7]; in experiment [8]; in experiment [6]) was “inactive” in each case. Also, the Potency in experiment [1] is 18.8 µM (active); in experiment [2] it was 18.8 µM (active); in [9], 44.1 µM (active); in experiment [11] it was 0.0306 µM (active). The activity was -1.96% in experiment [10], -64.7% in experiment [12] and -1.22% in experiment [13].

Take `Nc1ccn([C@H]2CC[C@@H](CO)O2)c(=O)n1`: the Potency entry (with Papain (Carica papaya); in [3]) was “inactive” throughout.

Regarding `Cc1ccc(C(=O)Nc2ccc(S(=O)(=O)O)c3cc(S(=O)(=O)O)cc(S(=O)(=O)O)c23)cc1NC(=O)c1cccc(NC(=O)Nc2cccc(C(=O)Nc3cc(C(=O)Nc4ccc(S(=O)(=O)O)c5cc(S(=O)(=O)O)cc(S(=O)(=O)O)c45)ccc3C)c2)c1`, in the experiment with Papain (Carica papaya), the Potency was 7.08 µM (active). Besides, the Potency result in experiment [1] and in experiment [2] was “inactive” throughout. The figures for the activity in [10], in [12] and in experiment [13] were 5.77%, -4.38% and 6.94%, respectively. Also, the activity change, negative = inhibition in experiment [11] came to 2.65%.

Turning to `CC(C)Cc1ccc(C(C)C(=O)O)cc1` (centres undefined), the Potency entry (in the experiment with Papain (Carica papaya); in experiment [1]; in experiment [2]; in experiment [3]) was “inactive” in each case.

For `NS(=O)(=O)c1cc2c(cc1Cl)NCNS2(=O)=O`, the Potency entry (with Papain (Carica papaya); in experiment [1]; in [2]; in [3]) was “inactive” throughout.

With `CN(C)CCCN1c2ccccc2CCc2ccc(Cl)cc21`, the Potency entry (in the experiment with Papain (Carica papaya); in experiment [3]) was “inactive” each time. Further, in experiment [2], the Potency was 16.8 µM (active) and 18.6 µM (active).

As to `O=c1c(O)c(-c2ccc(O)c(O)c2)oc2cc(O)cc(O)c12`, the Potency result (with Papain (Carica papaya); in experiment [7]; in experiment [8]; in [15]) was “inactive” in each case. Besides, the Potency in experiment [1] was 11.9 µM (active) and inactive and 9.2 µM (active); in [2], “inactive and 14.6 µM (active)”; in experiment [9], 75.7 µM (active). The outcome in experiment [14] and in experiment [5] was “inactive” each time.

As for `NC12CC3CC(CC(C3)C1)C2`, the Potency entry (with Papain (Carica papaya); in experiment [1]; in experiment [2]; in experiment [3]) was “inactive” each time.

For the compound `Cc1cn([C@H]2C[C@H](N=[N+]=[N-])[C@@H](CO)O2)c(=O)[nH]c1=O`, the Potency result in [1] and in experiment [3] was “inactive” in each case.
